“And” between values parts separate entries of the source, which are not always exact repeats. Identical values can stand only once. Records with an inconclusive call do not appear. A structure can be active in one record and inactive in another. The source made the active and inactive calls. The call rests on the fitted dose curve; in most records, active means well fitted inhibition curve with a large enough effect; inconclusive means small, poorly fitted or top-dose-only effect; inactive means flat fitted curve, though single readings scatter.
Assay: Drug repurposing screens with cells derived from glioblastoma tumor samples (AID 1345199); further: nearly all actives have a fitted effect of over 40% in size
Settings: GBM patient neurospheres viability, ATP luminescence, 48 h
Method: CD133+ cells were isolated from GBM patient biopsies and cultured as neurospheres. Neurospheres from four patients were used to screen the NCATS pharmaceutical collection (NPC) library of approved drugs and bioactive compounds. […] The neurospheres were incubated with drugs for 48 hours in 1536-well format, then assayed with an ATP content cell viability assay. […] These hits were cherry picked to confirm activity in the four original GBM lines screened plus three other slower growing GMB lines (unable to yield enough cells for a full primary screen). Variable activities of the confirmed primary hits in the different GBM patient lines were observed. The patient line 206 responded to the greatest number of compounds and line 923 responded to the least amount of active compounds.

[1] = at 45.9 µM (top of the series), tumour line B
[2] = at 45.9 µM (top of the series), tumour line D
[3] = at 46 µM (top of the series), tumour line A
[4] = at 46.1 µM (top of the series), tumour line C
On the % scale 0 is the no-effect control and ±100 the full control effect; potency means the concentration at half of the fitted maximal effect.

CC1(C)[C@H](C=C(Cl)Cl)[C@H]1C(=O)OCc1c(F)c(F)cc(F)c1F
inactive: activity, negative = cell killing [1] -3.56% | activity, negative = cell killing [2] -11.5% | activity, negative = cell killing [3] -26.8% | activity, negative = cell killing [4] -13.8%

ClC=C(Cl)Cl
inactive: activity, negative = cell killing [1] -0.797% | activity, negative = cell killing [2] -16.6% | activity, negative = cell killing [3] -33.6% | activity, negative = cell killing [4] -1.4%

FC(F)OC(F)(F)C(F)Cl (stereo unspecified)
inactive: activity, negative = cell killing [1] -9.16% | activity, negative = cell killing [2] 6% | activity, negative = cell killing [3] -21% | activity, negative = cell killing [4] -2.93%

CN(C)[C@H](Cc1ccccc1)c1ccccc1
inactive: activity, negative = cell killing [1] -3.48% | activity, negative = cell killing [2] -20.8% | activity, negative = cell killing [4] -18.9%
active: Potency (tumour line A) 20 µM

CNC1(c2ccccc2Cl)CCCCC1=O (stereo unspecified)
inactive: activity, negative = cell killing [1] -12.1% and -12.4% | activity, negative = cell killing [2] -13.4% and -12.7% | activity, negative = cell killing [4] -5.45%

CCOC(=O)c1ccccc1C(=O)OCC
inactive: activity, negative = cell killing [1] -8.14% | activity, negative = cell killing [2] -11.3% | activity, negative = cell killing [3] -28.3% | activity, negative = cell killing [4] 0.324%

Cc1ccccc1-n1c(C)nc2ccccc2c1=O
active: Potency (tumour line A) 44.7 µM
inactive: activity, negative = cell killing [1] -8.69% | activity, negative = cell killing [2] -13.3% | activity, negative = cell killing [4] -24.2% | activity, negative = cell killing (at 91.6 µM (top of the series), tumour line B) -8.55% | activity, negative = cell killing (at 91.6 µM (top of the series), tumour line D) -15.5% | activity, negative = cell killing (at 99.2 µM (top of the series), tumour line C) -4.7%

[2H]C([2H])([2H])[C@H](N)Cc1ccccc1
inactive: activity, negative = cell killing [1] -8.74% | activity, negative = cell killing [2] -8.54% | activity, negative = cell killing [4] -22.7%

CCNC(C)Cc1cccc(C(F)(F)F)c1 (stereo unspecified)
inactive: activity, negative = cell killing [1] -2.98% | activity, negative = cell killing [2] -5.81% | activity, negative = cell killing [3] -19.5% | activity, negative = cell killing [4] -4.96%

O=C1C2CC=CCC2C(=O)N1SC(Cl)(Cl)Cl (stereo unspecified)
inactive: activity, negative = cell killing [4] -4.36%
active: Potency (tumour line A) 7.08 µM | Potency (tumour line B) 20 µM | Potency (tumour line D) 11.2 µM

From PubChem BioAssay (NCATS)
